Records with an inconclusive call do not appear. Entries that show only a call come without a potency. A number with no mark means an inactive call. Activity calls are given as the source filed them. Calls follow the shape of the dose curve; as a rule, active = well fitted inhibition curve with a large enough effect; inconclusive = small, poorly fitted or top-dose-only effect; inactive = flat fitted curve, though single readings scatter.
What follows are molecules tested on Zika virus NS2B-NS3 protease (assay: Primary screen GU AMC qHTS for Zika virus inhibitors (AID 1347154; also: nearly all actives have a fitted effect of over 70% in size)). Conditions: Zika NS2B-NS3 unlinked protease, AMC fluorogenic substrate; series mostly up to 54.1 µM.
Summary of the method: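 Fluorogenic AMC-substrate cleavage by noncovalent NS2B-NS3 protease complex (25 nM, pH 8.0 Tris buffer with Tween 20) followed for 15 minutes at room temperature (~20% conversion). Percent inhibition from ex340/em450 signal change, fitted by 4-parameter Hill equation.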

| Compound | Potency | activity change, negative = inhibition |
| --- | --- | --- |
| COc1ccc(Cc2cnc(N)nc2N)cc1OC | inactive |  |
| O=C1C(c2[nH]c3ccccc3c2O)=Nc2ccccc21 | inactive |  |
| O=S1(=O)OC(c2ccc(O)cc2)(c2ccc(O)cc2)c2ccccc21 | inactive |  |
| N[C@@H](Cc1ccc(O)cc1)C(=O)O |  | 5.3% [at 6.83 µM] |
| O=C(O)CCCCC1CCSS1 (stereo not drawn) | inactive |  |
| CCCCCCCC(=O)OCC(O)CO (stereo not drawn) | inactive |  |
| CC(=O)N(CC(O)CN(C(C)=O)c1c(I)c(C(=O)NCC(O)CO)c(I)c(C(=O)NCC(O)CO)c1I)c1c(I)c(C(=O)NCC(O)CO)c(I)c(C(=O)NCC(O)CO)c1I (stereo not drawn) | inactive |  |
| Cc1c(N(C)C)c(=O)n(-c2ccccc2)n1C | inactive |  |
| CC(=O)Nc1cccc(O)c1 | inactive |  |
| CCN[C@H]1CN(CCCOC)S(=O)(=O)c2sc(S(N)(=O)=O)cc21 | inactive |  |
| CC1CCN(CCCC(=O)c2ccc(F)cc2)CC1 | inactive |  |
| CNCc1ccccc1 | inactive |  |
| NS(=O)(=O)c1cc(C2(O)NC(=O)c3ccccc32)ccc1Cl (stereo not drawn) | inactive |  |
